Measurements: PubChem BioAssay (NCI)
About 79,000 compounds went through this panel and 15% of them were active in at least one assay; those are over-represented in the sample as a whole. Unmarked numbers belong to inactive results. Activity calls are given as the source filed them. No stated cut-off is given here; in the data, active means growth inhibition above about 70%; inactive means the rest.

What was measured:
[1] = NCI Yeast Anticancer Drug Screen. Data for the rad50 strain (AID 155);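 further: 0% = growth of vehicle-only cultures of the same strain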; details: S. cerevisiae rad50 strain growth inhibition; at 50.0 µM; hits give high values
In short: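 Vehicle-treated cultures provide the reference for the growth inhibition reported for compound-exposed, repair-deficient yeast.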

[2] = NCI Yeast Anticancer Drug Screen. Data for the mec2-1 strain (AID 157); details: S. cerevisiae mec2-1 strain, at 50.0 µM, hits give high values
In short: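 Cells of the genetically defined mec2-1 yeast strain are incubated with test compound. Inhibition of growth is calculated against vehicle-treated controls.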

[3] = NCI Yeast Anticancer Drug Screen. Data for the sgs1 mgt1 strain (AID 161);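 further: 0% = growth of cultures given vehicle only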; details: S. cerevisiae sgs1 mgt1 strain, at 50.0 µM, hits give high values
In short: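 Read-out: growth inhibition vs vehicle controls. Cells: mutant yeast strain deficient in DNA damage repair.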

[4] = NCI Yeast Anticancer Drug Screen. Data for the cln2 rad14 strain (AID 165);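 further: 0% = growth equal to vehicle treated cultures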; details: S. cerevisiae cln2 rad14 strain, at 50.0 µM, hits give high values
In short: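 The screen exposed genetically defined yeast (cln2 rad14) to test compounds and scored growth inhibition relative to vehicle-treated controls.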

[5] = NCI Yeast Anticancer Drug Screen. Data for the bub3 strain (AID 167); details: S. cerevisiae bub3 mutant strain, at 50.0 µM, hits give high values
In short: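 Mutant yeast screening strain plus compound; vehicle-treated cultures serve as the 0% inhibition reference.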

[6] = NCI Yeast Anticancer Drug Screen. Data for the mlh1 rad18 strain (AID 175); details: S. cerevisiae mlh1 rad18 strain growth inhibition; at 50.0 µM; hits give high values
In short: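 Compound-treated yeast growth, normalised to vehicle controls. Strain bears defined DNA repair mutations.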

Row | SMILES | growth inhibition [1] | growth inhibition [2] | growth inhibition [3] | growth inhibition [4] | growth inhibition [5] | growth inhibition [6]
1 | COc1cccc(C2ON=C(c3ccccc3)N2C23CC4CC(CC(C4)C2)C3)c1 (stereo not drawn) | 8.5% | -3.4% | -34.2% | -6.7% | 10.1% | 14.9%
2 | Cc1ccc(C2(c3ccccc3)c3ccccc3C(=O)N2c2ccccc2)cc1 (stereo not drawn) | 97% (active) | 97.6% (active) | 97.7% (active) | 95% (active) | 97.2% (active) | 96.9% (active)
3 | CCCCCC(/C=C/[C@@H]1[C@H]2CC(=O)O[C@H]2C[C@H]1N1CCOCC1)OC1CCCO1 (stereo partly drawn) | 0.2% | -6.3% | 11.8% | -35.1% | -29.6% | 11.8%
4 | S=c1cc(-c2ccccc2)oc2ccccc12 | 9.35% | 10.8% | -1.1% | 6.85% | 4.85% | -2.8%
5 | Cc1ccc(S(=O)(=O)OC2CCCCCCCCCCC2=O)cc1 (stereo not drawn) | -3.55% | 6.1% | -7.1% | -11.9% | -0.2% | 6.3%
6 | C#CC(C)(O)CCCCCC (stereo not drawn) | 3.7% | 16.4% | 12% | -4.05% | 35% | -7.1%
7 | CC(C)C(N=Cc1ccccc1O)C(=O)O (stereo not drawn) | -8.35% | -21.9% | -10.2% | -5.75% | -47.9% | -4.3%
8 | CC(NC(=O)C(CC(=O)OCc1ccccc1)NC(=O)OCc1ccccc1)c1ccccc1 (stereo not drawn) | 9.5% | -20.5% | 9.15% | -21.6% | -17.4% | -1.3%
9 | CC[n+]1cc([N+](=O)[O-])ccc1Cl | 17.5% | 14.5% | 13.6% | 15.9% | 12.4% | 20.2%
10 | O=C(Nc1ccc(CCc2ccc(NC(=O)C34CC5CC(CC(C5)C3)C4)cc2)cc1)C12CC3CC(CC(C3)C1)C2 | -9.65% | -6.55% | 13.8% | -0.45% | -0.25% | 2.55%
11 | COc1ccc(-c2cc(C)cc(O)c2)c(OC)c1OC | 7.5% | 6.2% | 21.4% | -8.2% | -9.3% | -11.3%
12 | O=C(O)C1c2ccccc2-c2ccccc21 | 52.4% | 31.6% | 41.5% | -37.7% | 37.6% | 39%
13 | c1ccc(SC(Sc2ccccc2)=C2CCC2)cc1 | 9.7% | -8.1% | 10.4% | 14.8% | 18% | -6.35%
14 | O=C(CCC(=O)C1CCC/C1=N/O)Nc1ccc(Cl)cc1 (stereo not drawn) | -40.4% | -0.4% | 7.4% | 26.1% | 9.55% | 21.1%
15 | Nc1cccc(-c2nc3ncnc(N)c3[nH]2)c1 | 8.6% | -2.15% | -5.5% | -46.9% | -18.5% | -11.2%
16 | Nc1nc2c(ccc3ccccc32)[nH]1 | -19.8% | 6.8% | 8.4% | 6.5% | 10.3% | 21.6%
17 | N#C/C(=C\c1cccc(Br)c1)c1nc2ccccc2c(=O)[nH]1 | 5.75% | 4.4% | 0.2% | 1.55% | -14.4% | -35.4%
18 | O=C1c2cc3c(cc2CC12Cc1ccc4c(c1C2=O)CCCC4)CCCC3 (stereo not drawn) | -3.15% | -4.15% | -10.4% | 3.6% | 7.35% | 9.8%
19 | Cc1ccc(S(=O)(=O)N/N=C/C(C)c2cccnc2)cc1 (stereo not drawn) | -9% | 6.8% | 4% | 13.6% | 5.9% | 7.05%

Row | SMILES | growth inhibition [1] | growth inhibition [2] | growth inhibition [3] | growth inhibition [4] | growth inhibition [5] | growth inhibition [6]
20 | O=C(O)C1CC=CCC1c1c2ccc(=O)cc-2oc2cc(O)ccc12 (stereo not drawn) | 48.5% | 27.8% | 15.8% | -5.25% | 32.9% | 13.6%
21 | O=C(O)C(=O)c1ccc(O)cc1O | -1.6% | 2.6% | -8.15% | -35.9% | 1.85% | 14.9%
22 | Cc1cccc2c1C(=O)OC2(c1cccc2ccccc12)c1cccc2ccccc12 | -16.4% | 3.9% | 4.5% | -15.7% | 0% | 1.6%
23 | O=C(O)C1=C/C(=C\C=[N+]2c3cc(O)c(OC4OC(CO)C(O)C(O)C4O)cc3CC2C(=O)[O-])CC(C(=O)O)N1 (stereo not drawn) | -10.4% | -3.75% | 12.2% | -26.1% | 5.8% | 6%
24 | O=Cc1c(Cl)c(Cl)c(Cl)c(Cl)c1Cl | -2.3% | 6.3% | 16.9% | -39.6% | 4.6% | 51.1%
25 | N#C[C@H](c1nc2ccccc2s1)c1nc2ccccc2nc1Cl | 4.95% | 6.85% | 22.4% | 1.45% | 5.15% | 5.25%
26 | COC(=O)/C=C\C1(CC(C)C)N=C(c2ccccc2)OC1=O (stereo not drawn) | 14.9% | 25.1% | 15.8% | 11.2% | 36.1% | 26.8%
27 | O=C(OCC1OC(C2N(c3ccccc3)CCN2c2ccccc2)C(OC(=O)c2ccccc2)C1OC(=O)c1ccccc1)c1ccccc1 (stereo not drawn) | 0.85% | 6.5% | -26.4% | -7.45% | -11.9% | 9.7%
28 | C/C(=N/NC(N)=O)C(=O)O | -0.15% | 10.7% | 2.5% | -48.4% | -2.95% | 13.7%
29 | CCC(O)C(C)[N+](=O)[O-] (stereo not drawn) | 28% | -1.85% | 7.45% | 6% | 1.75% | 3.75%
30 | CCN(CC)CCOc1ccc(N2Cc3cc(OC)c(OC)cc3C2=O)cc1 | -11.9% | -7.45% | -4.2% | 13.5% | 8.6% | -13.8%
31 | CN(C)c1ccccc1C(=O)N/N=C/c1ccc(F)cc1 | -4.7% | -31.3% | -6.55% | -13.8% | -14.9% | -6%
32 | COC(=O)C1(COC(C)=O)CC1 | -6.8% | 1.55% | 6% | -15.6% | -2.75% | -3.2%
33 | CCCCCCCNC(C)=O | 14.1% | 15.5% | 3.6% | 10.1% | -0.7% | -5%
34 | CC(=O)OCCc1ccc2c(c1)OCO2 | -0.1% | -11.8% | 6.05% | -30.9% | -16.9% | -6.15%
35 | CC1(CCl)C(=O)C=Cc2ccccc21 (stereo not drawn) | 6.45% | 0.7% | -5.1% | -6.8% | 5.3% | -3.45%
36 | OCC(CBr)(CBr)CBr | 2.45% | -2% | 8.25% | 19.3% | 4.45% | -3.85%
37 | COc1ccc(OC)c(NC(=O)Oc2cc(C)c(Cl)c(C)c2)c1 | 5.85% | -1.85% | 7.1% | 8.25% | 9.1% | 6.35%
38 | N#CC1=C(O)/C(=C\c2ccc(Cl)cc2)N=C1N | -28.3% | -14.3% | -7.8% | -13.9% | -6.2% | -3.35%
